Assay outcomes as filed in PubChem BioAssay.
The full list was thinned out, with hits kept by preference.
KDM5B inh – Primary screen for KDM5B Histone Demethylases FDH-coupled qHTS | Potency, µM (titrated, usually from 57.7 µM), most hits filed as inhibitors | hit rate 2.6% among 220,000 | Lysine-specific demethylase 5B (Homo sapiens), Q9UGL1 | KDM5B demethylase, FDH-coupled NADH fluorescence (FDH is formaldehyde dehydrogenase); active = well fitted inhibition curve with a large enough effect; note: 0% is about no effect; nearly all actives have a fitted effect of over 70% in size
Target sequence (Q9UGL1 whole entry, looked up): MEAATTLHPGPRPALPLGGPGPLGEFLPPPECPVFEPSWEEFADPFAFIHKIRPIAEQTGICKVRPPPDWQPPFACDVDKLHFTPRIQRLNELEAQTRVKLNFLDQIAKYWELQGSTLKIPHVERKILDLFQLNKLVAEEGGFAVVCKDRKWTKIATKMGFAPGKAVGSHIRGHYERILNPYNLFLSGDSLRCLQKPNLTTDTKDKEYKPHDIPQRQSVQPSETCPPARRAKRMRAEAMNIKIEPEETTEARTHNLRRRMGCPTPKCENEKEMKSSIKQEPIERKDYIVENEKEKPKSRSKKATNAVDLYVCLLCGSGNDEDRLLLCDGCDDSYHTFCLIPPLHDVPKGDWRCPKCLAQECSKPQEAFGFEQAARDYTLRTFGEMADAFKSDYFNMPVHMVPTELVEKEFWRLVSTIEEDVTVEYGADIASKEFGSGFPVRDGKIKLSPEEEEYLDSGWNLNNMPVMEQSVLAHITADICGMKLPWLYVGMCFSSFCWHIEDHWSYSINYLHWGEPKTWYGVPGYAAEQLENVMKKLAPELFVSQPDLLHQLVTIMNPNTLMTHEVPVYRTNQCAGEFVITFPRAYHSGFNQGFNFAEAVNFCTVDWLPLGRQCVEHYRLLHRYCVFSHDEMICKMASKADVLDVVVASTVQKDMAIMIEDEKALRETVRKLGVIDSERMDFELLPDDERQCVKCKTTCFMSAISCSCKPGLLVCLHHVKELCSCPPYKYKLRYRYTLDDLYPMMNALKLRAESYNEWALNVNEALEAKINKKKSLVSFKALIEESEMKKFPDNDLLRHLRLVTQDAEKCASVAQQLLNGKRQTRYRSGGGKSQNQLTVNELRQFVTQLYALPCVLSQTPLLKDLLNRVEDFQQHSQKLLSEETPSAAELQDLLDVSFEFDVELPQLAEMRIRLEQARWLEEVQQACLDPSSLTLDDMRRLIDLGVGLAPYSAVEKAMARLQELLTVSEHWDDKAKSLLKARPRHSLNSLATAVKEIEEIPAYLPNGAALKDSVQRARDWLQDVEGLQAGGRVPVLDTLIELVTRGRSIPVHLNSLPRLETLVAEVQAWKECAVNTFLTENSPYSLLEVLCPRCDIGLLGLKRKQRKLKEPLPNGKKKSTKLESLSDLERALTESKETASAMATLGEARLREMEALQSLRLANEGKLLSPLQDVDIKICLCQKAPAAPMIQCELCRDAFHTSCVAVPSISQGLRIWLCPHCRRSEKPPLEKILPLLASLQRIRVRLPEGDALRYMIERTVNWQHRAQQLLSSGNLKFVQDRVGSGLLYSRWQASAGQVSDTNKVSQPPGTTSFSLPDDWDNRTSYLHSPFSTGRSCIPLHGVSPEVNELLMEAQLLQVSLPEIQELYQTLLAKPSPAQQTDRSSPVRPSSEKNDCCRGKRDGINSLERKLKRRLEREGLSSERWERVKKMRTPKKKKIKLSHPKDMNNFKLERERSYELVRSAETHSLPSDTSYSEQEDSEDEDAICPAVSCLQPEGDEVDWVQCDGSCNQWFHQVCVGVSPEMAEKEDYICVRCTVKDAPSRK
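qHTS format, multiple compound concentrations. Buffer 50 mM HEPES pH 7.5/0.01% Tween-20; 200 nM KDM5BΔAP final; 10 min compound preincubation; substrate-mix levels 12.5 µM peptide, 25 µM α-KG, 0.25 mM NAD⁺; 30 min RT; ΔRFU.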
The depositor's hits bear a star; i = inactive. Potency is the fitted concentration of half-maximal effect.

SMILES | KDM5B inh
CN1CCOc2c(C(=O)NCCc3cnc[nH]3)cc(-c3cccc4[nH]ccc34)cc21 | 32µM*
Cn1c(C(=O)N2CCN(C(=O)C(C)(C)C)CC2)cc2ccccc21 | i
Cc1nn(-c2ccccc2)c(C)c1CN(C)C(=O)CNC(=O)c1ccc(C(F)(F)F)cc1 | i
COc1ccc(-c2nc(C)nc3c2CCN(C(=O)c2ccc(C)cc2)CC3)cc1 | i
C=CCn1cc2c3c(cccc31)[C@H](CC(C)C)N[C@H](C(=O)NCCN(C)C)C2 | 32µM*
COc1ccccc1CNc1nc2c(S(=O)(=O)c3ccccc3)nnn2c2ccc(Cl)cc12 | i
CCCCCCCCN1c2ccccc2S(=O)c2ccccc21 | i
Cc1cc(C)c(CNC(=O)c2cc(-c3ccccc3O)cc3c2OCCN3C(C)C)c(=O)[nH]1 | 25µM*
COCCn1ncc(N2CCCC(CC(=O)Nc3ccc(Cl)cc3)C2)cc1=O (stereo unspecified) | i
CCc1ccc(N2CC(c3noc(-c4ccccn4)n3)CC2=O)cc1 (stereo unspecified) | i
O=C(CCCc1cccs1)NC1CC1 | i
CC(=O)Oc1cncc(C(=O)O)c1 | i
Cc1cn2nc(C(=O)NCc3cccc(Cl)c3)cc2c(N2CCCC2)n1 | 25µM*
CCOc1cc(Br)c(/C=C2/NC(=O)NC2=O)cc1OCC | i
CCCc1nc(SCC(=O)N2CCOCC2)c2c(C)c(C)sc2n1 | i
Nc1nccnc1C(=O)NCCNc1ccc(C(F)(F)F)cn1 | i
O=C(CN1CCN(c2ccccn2)CC1)Nc1cccc(F)c1 | i
O=C(Cc1ccc(F)cc1)NCc1ccnc(OCc2ccccc2)c1 | i
Cc1[nH]c2ccccc2c1CCNC(=S)NC(C)(C)C | i
Cc1ccc(-n2ccnc2SC2CCCCC2=O)cc1C (stereo unspecified) | i
N#Cc1ccc(CN2CCC3(CC2)COc2ccccc2C(=O)N3)cc1 | i
C[C@]1(CO)[C@H]2Cc3sc(NC(=O)c4ccco4)nc3[C@@H](CC(=O)NCc3cccnc3)[C@]2(C)CC[C@H]1O | i
COc1ccccc1-c1ncc2c(n1)OCCN(c1cccc(C(F)(F)F)c1)C2=O | 32µM*
CCc1ccccc1NC(=O)C(=O)NCCc1csc(-c2cccc(F)c2)n1 | i
N#Cc1ccc(OCCSCc2cccc3ccccc23)cc1 | i
SMILES | KDM5B inh
CCC(C)C(=O)NCCc1c[nH]c2ccc(C)cc12 (stereo unspecified) | i
CCCCCn1nc(C(=O)N2CCN(c3ccc(C(C)=O)cc3)CC2)c2ccccc2c1=O | i
CN(C)C(=O)c1ccc(-c2ccccc2N(C)C)nc1 | i
O=C(O)C(c1c[nH]c2cc(OCc3ccccc3)ccc12)N1CCN(Cc2cccnc2)CC1 (stereo unspecified) | i
Cc1nc(-c2c3n(c(=O)n(CC(=O)Nc4ccc(C)c(F)c4)c2=O)CCCC3)no1 | i
CN1[C@@H](CCC(=O)N2CCC(O)CC2)CNC(=O)[C@@H]2[C@H]1CCN2Cc1ccc(O)cc1 | i
CS(=O)(=O)N1N=C(c2ccc(Br)cc2)CC1c1ccc(Br)cc1 (stereo unspecified) | i
CCC1c2ccsc2CCN1C(=O)c1nn(C)c(=O)c2ccccc12 (stereo unspecified) | i
CC1(C(=O)N2CCc3ccccc3C2)CCCCC(=O)N1 (stereo unspecified) | i
COc1ccc(-c2ccc3c(n2)CN(CCOc2ccccc2)C(=O)CO3)cc1 | 13µM*
CC(C)OCCCNc1nc2c([S+](=O)([O-])c3cccnc3)nnn2c2ccccc12 | i
Cc1cc(C)n(CCC(=O)N2CCCC(c3nnnn3C)C2)n1 (stereo unspecified) | 25µM*
COc1cccc(F)c1-c1ccc2c(n1)c(=O)ncn2Cc1ccccc1 | i
CCOC(=O)c1ccccc1NC(=O)CSc1nc2ccncc2[nH]1 | i
O=C1COc2ccc(-c3cn[nH]c3)nc2CN1Cc1ccccc1 | i
Cc1nn(CC(=O)NCc2ccco2)c(=O)c2cc3ccccc3n12 | i
O=C(c1cc2ccccc2[nH]1)N(Cc1cccs1)C1CC1 | i
CCOc1ccc(-c2ccnc(N3CCOC(CN)C3)n2)cc1C(=O)O (stereo unspecified) | 28µM*
Cc1ccccc1-c1cnc2[nH]cc(CC(=O)Nc3ccn(C)n3)c2c1 | 32µM*
CCCOc1ccc(CNC(=O)[C@H]2CCC[C@H]2NC(=O)c2ccc(OC)cc2)cc1 | i
CCOC(=O)C1(Cc2ccccc2F)CCCN(C(=O)CCc2c[nH]c3ccccc23)C1 (stereo unspecified) | i
COc1ccc2c(c1)CCN=C2C[C@H]1CN(C(=O)C(=O)O)CC[C@H]1CC(=O)O | 28µM*
CC(NC(=O)CSC1=NCCS1)C1CC2CCC1C2 (stereo unspecified) | i
COc1cccc(C2Cn3nnc(-c4nc(-c5cccc(Cl)c5)no4)c3CO2)c1 (stereo unspecified) | i
COc1ccc(CN2CCNc3cnc(Nc4ccccc4)cc3C2)cn1 | 35µM*
SMILES | KDM5B inh
COc1ccc(-c2noc(C(=O)NC3CC3)c2[C@H](C)O)cc1 | i
O=C(Nc1ccccc1)N1CCc2nc(-c3ccc(Cl)cc3)nc(-c3ccccc3)c2C1 | i
S=C(NCCNc1c(Cl)c(Cl)c(Cl)c(Cl)c1Cl)Nc1ccccc1 | i
CCC(=O)NCC1c2cc(OC)c(OC)cc2CCN1C(=O)NC(C)(C)C (stereo unspecified) | i
CCOc1cccc2c(C)nc(Nc3nc(C)c(Cc4ccc(C)cc4)c(=O)[nH]3)nc12 | i
O=C(NC(=S)Nc1ccc(CN2CCOCC2)cc1)c1cccc(F)c1 | i
CCCNC(=O)COC(=O)c1nn(Cc2ccccc2)c(=O)c2ccccc12 | i
O=C(CSc1ncnc2ccccc12)Nc1ccccc1C(=O)Nc1ccc(Cl)cc1 | i
CC1=C[C@@H](CN2CCCCC2)[C@H](C(C)C)C[C@H]1Cc1nnc(-c2cncn2C)o1 | i
CS(=O)(=O)c1ccc2nc(NC(=O)COc3ccc(F)cc3)sc2c1 | i
CC(C(=O)Nc1nccs1)N1CCN(c2nccnc2C#N)CC1 (stereo unspecified) | i
CC(=O)Nc1ccc(S(=O)(=O)N2CCC(NC(=O)CCC3CCCCC3)CC2)cc1 | i
CN1CCN(C(=O)c2ccc(CNC(=O)c3cc4cc(F)ccc4[nH]3)cc2)CC1 | i
Cc1noc2nc(-c3ccccc3)cc(C(=O)NCc3ccc(N4CCOCC4)nc3)c12 | i
COc1ccc(OCC(=O)NCCNC(=O)c2ccccn2)cc1 | i
CN1Cc2cccn2CC1CNC(=O)c1cccs1 (stereo unspecified) | 20µM*
CN1CCC(N2CC[C@@H]3C(=O)NCCCCCCN(Cc4ccncc4)[C@@H]3C2)CC1 | i
NCCC(=O)N1CCC(n2nccc2NC(=O)Nc2cccc(F)c2)CC1 | 11µM*
CC(C)CN1C(=O)c2cccn2CC1CNC(=O)c1cccs1 (stereo unspecified) | i
Cc1cn2nc(C(=O)NCc3ccccc3C)cc2c(N(C)Cc2ccccc2)n1 | 14µM*
COc1ccc(C(=O)N2CC[C@@H]3COCCN(Cc4cccnc4)[C@@H]3C2)c(OC)c1 | i
NC(=O)Cc1csc(NC(=O)CCc2ncc(-c3ccccc3Cl)o2)n1 | i
